In PubChem BioAssay one finds inhibition data, which are given here for 23 compounds.

The structures appear in SMILES notation. Active and inactive are the calls of the source.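 How the source made its calls: active means mean inhibition above 46.5%, the solvent-only control mean plus 3 SD; inactive means the rest.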

Chain of Nuclear receptor coactivator 2 (Homo sapiens) (Q15596 whole entry, looked up, the tested form may be a part): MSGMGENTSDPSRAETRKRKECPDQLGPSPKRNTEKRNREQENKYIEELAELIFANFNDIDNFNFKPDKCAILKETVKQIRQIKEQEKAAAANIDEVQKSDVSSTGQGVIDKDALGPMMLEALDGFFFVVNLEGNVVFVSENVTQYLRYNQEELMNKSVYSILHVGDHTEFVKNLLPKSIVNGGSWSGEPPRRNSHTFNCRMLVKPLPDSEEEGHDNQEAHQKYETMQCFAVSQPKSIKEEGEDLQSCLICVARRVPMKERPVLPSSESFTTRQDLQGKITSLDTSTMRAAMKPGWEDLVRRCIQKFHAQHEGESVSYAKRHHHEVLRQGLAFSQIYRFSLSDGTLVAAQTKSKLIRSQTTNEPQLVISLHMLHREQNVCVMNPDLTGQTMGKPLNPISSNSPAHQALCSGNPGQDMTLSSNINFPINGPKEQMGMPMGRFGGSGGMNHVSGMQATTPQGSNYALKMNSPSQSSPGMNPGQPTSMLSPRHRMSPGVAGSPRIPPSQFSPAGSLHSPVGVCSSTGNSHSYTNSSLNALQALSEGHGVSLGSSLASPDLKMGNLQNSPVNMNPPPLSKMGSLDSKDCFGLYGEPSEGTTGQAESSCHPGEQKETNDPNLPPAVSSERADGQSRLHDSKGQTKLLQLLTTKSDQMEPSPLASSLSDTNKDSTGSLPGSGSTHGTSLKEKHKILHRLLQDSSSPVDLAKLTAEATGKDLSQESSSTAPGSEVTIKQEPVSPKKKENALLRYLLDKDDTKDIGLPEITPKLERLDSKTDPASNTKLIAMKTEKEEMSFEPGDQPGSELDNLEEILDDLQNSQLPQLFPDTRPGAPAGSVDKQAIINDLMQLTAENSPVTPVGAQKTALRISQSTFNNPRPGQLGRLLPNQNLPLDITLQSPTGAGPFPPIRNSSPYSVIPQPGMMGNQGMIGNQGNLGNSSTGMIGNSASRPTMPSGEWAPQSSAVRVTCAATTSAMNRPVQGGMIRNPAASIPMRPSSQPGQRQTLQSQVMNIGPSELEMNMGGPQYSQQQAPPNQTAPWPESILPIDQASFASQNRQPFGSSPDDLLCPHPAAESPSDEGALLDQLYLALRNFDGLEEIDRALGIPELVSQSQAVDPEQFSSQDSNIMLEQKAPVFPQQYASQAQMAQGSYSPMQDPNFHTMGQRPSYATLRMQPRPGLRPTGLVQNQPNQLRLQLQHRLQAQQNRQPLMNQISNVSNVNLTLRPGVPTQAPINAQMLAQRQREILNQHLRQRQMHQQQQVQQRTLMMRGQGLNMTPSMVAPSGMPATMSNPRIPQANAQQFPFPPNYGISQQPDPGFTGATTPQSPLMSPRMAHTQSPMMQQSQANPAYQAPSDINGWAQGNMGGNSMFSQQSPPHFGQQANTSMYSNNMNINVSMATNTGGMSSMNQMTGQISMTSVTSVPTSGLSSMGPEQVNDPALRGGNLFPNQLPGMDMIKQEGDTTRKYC

This assay has as its target Nuclear receptor coactivator 2 (Homo sapiens) (UniProt Q15596). The assay is described as follows: inhibition of GAL4-SRC2 driven luciferase expression – cell-based, luminescence, HEK293, triplicate, confirmation (AID 652008).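 Further: 0% = DMSO-treated cells and 100% = Gossypol at 36 µM.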 The note with it: HEK293 GAL4-SRC2 luciferase reporter, at 8.9 µM, active compounds read high.
Take `O=C(CCCc1ccccc1)c1ccc2c(c1)OCCO2`: the inhibition is 73.9% (active).

For the compound `O=C(CSc1ncccc1C(=O)O)Nc1ccc2c(c1)OCCO2`, the inhibition is -11.1% (inactive). Turning to `Cc1nnsc1C(=O)NC1CCCc2c1cnn2-c1ccc(C(C)(C)C)cc1` (stereo not drawn), the inhibition was 31.2% (inactive). Regarding `Cc1scc(C(=O)N/N=C/c2ccc([N+](=O)[O-])o2)c1C`, the inhibition was 68% (active). As to `CCOc1ccc(-c2cc(CCCC(=O)Nc3cccc(OC)c3)no2)cc1`, the inhibition is 58.9% (active). With `O=C1/C(=C\c2ccccc2)CN(C(=O)CCN2CCCCC2)C/C1=C/c1ccccc1`, the inhibition is -4.61% (inactive). `CC(=O)NC(c1cccc([N+](=O)[O-])c1)c1ccc2cccnc2c1O` (stereo not drawn): the inhibition is 31.1% (inactive).

As to `COc1cccc(C2=CC(=O)CC(C)(C)C2)n1`, the inhibition was 32.9% (inactive).

`CCCCCCCCCC[n+]1cccc2c3ccccc3ccc21`: the inhibition is 58.6% (active). As to `Cc1ccnc2c1ccc1cccnc12`, the inhibition is 29% (inactive). For `CC(C)(C)C(=O)Nc1cc2nn(-c3ccccc3)nc2cc1Cl`, the inhibition was 90.3% (active).

Turning to `O=C(NCCc1c[nH]c2ccccc12)c1ccc([N+](=O)[O-])o1`, the inhibition is 15.3% (inactive). Consider `N#Cc1cccc(C=C(C(=O)c2ccccc2)c2ccccc2)c1`, for which the inhibition was 62.2% (active). In the case of `CC1C/C(=C\c2cccnc2)C(=O)/C(=C/c2cccnc2)C1` (stereo not drawn), the inhibition was 93.9% (active). Consider `O=C(CCl)N(c1ccccc1)c1c[nH]c2ccccc12`, for which the inhibition was 17.9% (inactive). Regarding `Cc1cc(C)c(C#N)c(Sc2nc(C)c([N+](=O)[O-])c(C)c2C#N)n1`, the inhibition is 25.4% (inactive). Consider `O=C1C=CC2(C=C1)O[C@H](Cc1ccccc1)[C@@H](Cc1ccccc1)O2`, for which the inhibition was 63.8% (active). Take `C=CC(=O)N1C/C(=C/c2ccccc2)C(=O)/C(=C\c2ccccc2)C1`: the inhibition was 65.3% (active).

For the compound `COc1ccc(NS(=O)(=O)c2ccc3c(c2)OCCO3)cc1OC`, the inhibition was 27.8% (inactive). As for `COc1ccc(NC(=O)/C(Cl)=C(/Cl)S(=O)Cc2ccccc2)cn1` (stereo not drawn), the inhibition was 100% (active). Turning to `c1ccc2c(c1)CCN(c1ncnc3c1[nH]c1ccccc13)C2`, the inhibition was 40.2% (inactive). In the case of `CC1CCC/C=C/C(=O)c2c(O)cc(O)cc2CC(=O)O1` (stereo not drawn), the inhibition was 33.2% (inactive).

Turning to `Cn1cnc([N+](=O)[O-])c1Oc1ccc2ccccc2c1`, the inhibition is 19.6% (inactive).
